According to PubChem BioAssay (EPA / NIEHS):
The source made the active and inactive calls. The calls were made as follows: active = hit-call score of the fitted dose curve at least 0.9, where 1 is the maximum; inactive = score below 0.9.

test: CCTE_Harrill_HTTr_Viability_MCF7: CCTE's 6-hour Cell Viability Assessment for the High-Throughput Transcriptomics (HTTr) Platform, in MCF-7 cells cultured in DMEM + 10% fetal bovine serum, Harrill Lab (AID 2284010)
Summary of the method: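 Propidium iodide exclusion, imaged by high-content analysis, gauged viability after a six-hour exposure across eight concentrations. Cells were MCF-7 grown in DMEM with 10% fetal bovine serum; fits run in both directions against DMSO.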

| SMILES | outcome |
| --- | --- |
| C1CN2CCN1CC2 | inactive |
| CC(C)=CC1C(C(=O)OCc2cccc(Oc3ccccc3)c2)C1(C)C (stereo not drawn) | inactive |
| OCCCCO | inactive |
| CCOC(=O)OC1=C(c2cc(C)ccc2C)C(=O)NC12CCC(OC)CC2 (stereo not drawn) | inactive |
| CCOCn1c(-c2ccc(Cl)cc2)c(C#N)c(Br)c1C(F)(F)F | inactive |
| CCCSP(=S)(OCC)Oc1ccc(SC)cc1 (stereo not drawn) | inactive |
| CN(C)C(=S)S | inactive |
| Cc1cccc(C)c1NC(=O)CN1CCCC1=O | inactive |
| O=C(Cc1ccccc1)OCCc1ccccc1 | inactive |
| Clc1cccc(Cl)c1Cl | inactive |
| CCOc1cc(C=O)ccc1O | inactive |
| CCCSP(=S)(OCC)Oc1ccc(Cl)cc1Cl (stereo not drawn) | inactive |
| O=CCCl | inactive |
| Oc1ccc(Cc2ccc(O)cc2)cc1 | inactive |
| CCC[CH2][Sn]([Cl])([Cl])[CH2]CCC | inactive |
| OC[C@@H](O)[C@H]1O[C@@H]2O[C@H](C(Cl)(Cl)Cl)O[C@@H]2[C@H]1O | inactive |
| Brc1c(Br)c(Br)c(Oc2c(Br)c(Br)c(Br)c(Br)c2Br)c(Br)c1Br | inactive |
| CC(O)(CS(=O)(=O)c1ccc(F)cc1)C(=O)Nc1ccc(C#N)c(C(F)(F)F)c1 (stereo not drawn) | inactive |
| C=CCc1ccccc1O | inactive |

| SMILES | outcome |
| --- | --- |
| CCCCOC(=O)COC(=O)c1ccccc1C(=O)OCCCC | inactive |
| Cc1cc(SCc2sc(-c3ccc(C(F)(F)F)c(F)c3)nc2C)ccc1OCC(=O)O | inactive |
| Cc1cc(C(F)(C(F)(F)F)C(F)(F)F)ccc1NC(=O)c1cccc(I)c1C(=O)NC(C)(C)CS(C)(=O)=O | inactive |
| C[As+](C)(C)CC(=O)[O-] | inactive |
| CN(N=O)C(N)=O | inactive |
| C[C@]12CC[C@@H](O)C[C@@H]1CC[C@@H]1[C@@H]2CC[C@]2(C)C(=O)CC[C@@H]12 | inactive |
| CNC(=O)CSP(=O)(OC)OC | inactive |
| Nc1ccc(N)cc1 | inactive |
| Nc1ncn[nH]1 | inactive |
| CC1(C)[C@H](C(=O)O[C@H](C#N)c2cccc(Oc3ccccc3)c2)[C@@H]1/C=C(\Cl)C(F)(F)F | inactive |
| CC(C)[C@@H](Nc1ccc(C(F)(F)F)cc1Cl)C(=O)OC(C#N)c1cccc(Oc2ccccc2)c1 (stereo partly drawn) | inactive |
| Cc1cc(Cl)ccc1N | inactive |
| Brc1ccc(Br)cc1 | inactive |
| O=[N+]([O-])c1ccccc1O | inactive |
| OCCN(CCO)CCO | inactive |
| CC(C)(C)c1ccccc1O | inactive |
| O=C(O)COc1ccc(Cl)cc1 | inactive |
| N#Cc1cccnc1 | inactive |

test: CCTE_Harrill_HTTr_Apoptosis_MCF7: CCTE's 6-hour Apoptosis Assessment for the High-Throughput Transcriptomics (HTTr) Platform, in MCF-7 cells cultured in DMEM + 10% fetal bovine serum, Harrill Lab (AID 2284011)
Summary of the method: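 Cells are dosed with test chemicals at eight concentrations and imaged 6 hours later for caspase-3/7 activity using a green fluorogenic detection reagent. Activity is fitted in both directions against DMSO controls.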

| SMILES | outcome |
| --- | --- |
| C1CN2CCN1CC2 | inactive |
| CC(C)=CC1C(C(=O)OCc2cccc(Oc3ccccc3)c2)C1(C)C (stereo not drawn) | inactive |
| OCCCCO | inactive |
| CCOC(=O)OC1=C(c2cc(C)ccc2C)C(=O)NC12CCC(OC)CC2 (stereo not drawn) | inactive |
| CCOCn1c(-c2ccc(Cl)cc2)c(C#N)c(Br)c1C(F)(F)F | inactive |
| CCCSP(=S)(OCC)Oc1ccc(SC)cc1 (stereo not drawn) | inactive |
| CN(C)C(=S)S | inactive |
| Cc1cccc(C)c1NC(=O)CN1CCCC1=O | inactive |
| O=C(Cc1ccccc1)OCCc1ccccc1 | inactive |
| Clc1cccc(Cl)c1Cl | inactive |
| CCOc1cc(C=O)ccc1O | inactive |
| CCCSP(=S)(OCC)Oc1ccc(Cl)cc1Cl (stereo not drawn) | inactive |
| O=CCCl | inactive |
| Oc1ccc(Cc2ccc(O)cc2)cc1 | inactive |
| CCC[CH2][Sn]([Cl])([Cl])[CH2]CCC | inactive |
| OC[C@@H](O)[C@H]1O[C@@H]2O[C@H](C(Cl)(Cl)Cl)O[C@@H]2[C@H]1O | inactive |
| Brc1c(Br)c(Br)c(Oc2c(Br)c(Br)c(Br)c(Br)c2Br)c(Br)c1Br | inactive |
| CC(O)(CS(=O)(=O)c1ccc(F)cc1)C(=O)Nc1ccc(C#N)c(C(F)(F)F)c1 (stereo not drawn) | inactive |

| SMILES | outcome |
| --- | --- |
| C=CCc1ccccc1O | inactive |
| CCCCOC(=O)COC(=O)c1ccccc1C(=O)OCCCC | inactive |
| Cc1cc(SCc2sc(-c3ccc(C(F)(F)F)c(F)c3)nc2C)ccc1OCC(=O)O | inactive |
| Cc1cc(C(F)(C(F)(F)F)C(F)(F)F)ccc1NC(=O)c1cccc(I)c1C(=O)NC(C)(C)CS(C)(=O)=O | inactive |
| C[As+](C)(C)CC(=O)[O-] | inactive |
| CN(N=O)C(N)=O | inactive |
| C[C@]12CC[C@@H](O)C[C@@H]1CC[C@@H]1[C@@H]2CC[C@]2(C)C(=O)CC[C@@H]12 | inactive |
| Nc1ccc(N)cc1 | inactive |
| Nc1ncn[nH]1 | inactive |
| CC1(C)[C@H](C(=O)O[C@H](C#N)c2cccc(Oc3ccccc3)c2)[C@@H]1/C=C(\Cl)C(F)(F)F | inactive |
| CC(C)[C@@H](Nc1ccc(C(F)(F)F)cc1Cl)C(=O)OC(C#N)c1cccc(Oc2ccccc2)c1 (stereo partly drawn) | inactive |
| Cc1cc(Cl)ccc1N | inactive |
| Brc1ccc(Br)cc1 | inactive |
| O=[N+]([O-])c1ccccc1O | inactive |
| OCCN(CCO)CCO | inactive |
| CC(C)(C)c1ccccc1O | inactive |
| O=C(O)COc1ccc(Cl)cc1 | inactive |
| N#Cc1cccnc1 | inactive |
